# Experimental data: PubChem BioAssay AID624449 (Southern Research Specialized Biocontainment Screening …, 2012)
# Entries with a potency or affinity are not part of this list. Activity calls are given as the source filed them. The rule behind the calls is not given here.
# Test: VEEV TC-83 cytopathic effect inhibition, confirmation, cell-based, TC-83 strain, set 6 (AID 624449)
# Conditions: VEEV TC-83 infected cells; series mostly up to 25 µM
row,SMILES,outcome
1,COc1ccccc1-n1c(CN2CCNCC2)nc2ccc([N+](=O)[O-])cc2c1=O,inactive
2,CCN1CCN(Cc2nc3ccc([N+](=O)[O-])cc3c(=O)n2C)CC1,inactive
3,CCN1CCN(Cc2nc3ccc(C(=O)O)cc3c(=O)n2-c2ccccc2)CC1,inactive
